Measured values taken from PubChem BioAssay AID588405 (Sanford-Burnham Center for Chemical Genomics, 2011).
The whole screen tested about 360,000 compounds, of which about 6,200 (1.7%) were called active.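 Rule for the calls: active = inhibition of at least 50% at 20 µM; inactive = the rest.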 This excerpt belongs to a sample that is enriched for actives.

Test: Peg3 promoter-driven luciferase inhibitors, primary screen, cell-based, HeLa, luciferase luminescence (AID 588405)
Details: HeLa PEG-Prom luciferase reporter, overnight, at 20 µM, active compounds read high
In the case of `Cc1cccc(C(=O)OC(C)CN2CCN(C)CC2)c1` (stereo not given), the inhibition is reported as -101% (inactive). In the case of `OCCc1ccc(NCCc2ccco2)cc1`, the inhibition is reported as -123% (inactive). For `COc1ccc(CC(N)c2csc(NC(=O)Cc3ccccc3)n2)cc1` (stereo not given), the inhibition was 49.7% (inactive). For `CCOC(=O)c1ccccc1NC(=O)CSc1nc2c(sc(=S)n2CC)c(=O)[nH]1`, the inhibition was 8.72% (inactive). For `O=C(CCS(=O)(=O)c1ccccc1)Nc1nc2c(s1)CCCC2`, the inhibition was -47.1% (inactive). In the case of `CCCCC1S/C(=N/N=C/c2cccs2)NC1=O` (stereo not given), the inhibition is reported as -0.95% (inactive). In the case of `Cc1nc2c(OCc3ccc(Cl)cc3)cccn2c1N(C)Cc1cccs1`, the inhibition is reported as 6.73% (inactive). For `CNC(=O)C1CC(=O)N(c2ccc(OCC(=O)Nc3ccccc3C)cc2)C1` (stereo not given), the inhibition was -61.3% (inactive). In the case of `O=S1(=O)CC(N2CCN(CCO)CC2)CN1C1CCCC1` (stereo not given), the inhibition is reported as -8.51% (inactive). For `CC(O)c1ccc(OCCN(C)c2ccccn2)cc1` (stereo not given), the inhibition was -135% (inactive). In the case of `CCOC1=C2CN(S(=O)(=O)c3ccc(C)cc3)[C@H](c3cccs3)C[C@H]2[C@H]2C(=O)N(c3ccccc3)C(=O)[C@H]2C1`, the inhibition is reported as -59.4% (inactive). In the case of `CC(C)(C)c1ccc(Oc2ccc(N)cc2)cc1`, the inhibition is reported as 76.7% (active). With `Cc1c(Cl)c([N+](=O)[O-])nn1Cc1ccc(C(=O)N/N=C\c2cc(Cl)ccc2O)o1` the inhibition was 61.5% (active). In the case of `CCOC(=O)C1=CC[C@@H](c2ccccc2)N(S(=O)(=O)c2ccc(C)cc2)[C@H]1c1ccc(CC)cc1`, the inhibition is reported as 13% (inactive). With `CCOc1ccc2[nH]c(=S)sc2c1` the inhibition was -57% (inactive). For `CCOC(=O)/C=c1\s/c(=C\c2ccc(C#N)cc2)c(=O)n1CC(=O)Nc1cccc(C)c1C`, the inhibition was 57.2% (active). In the case of `NC1=CC(=O)C(=O)c2cccnc21`, the inhibition is reported as 69.9% (active). With `CCN(CC)S(=O)(=O)c1ccc(NC(=O)c2cccnc2Cl)c(NC(=O)c2cccnc2Cl)c1` the inhibition was 104% (active). For `CSc1ccc(-c2c(C#N)c(N)nc3c2c(C)nn3-c2ccccc2)cc1`, the inhibition was 76.2% (active). With `O=C(COC(=O)c1ccc(F)cc1F)Nc1ncccn1` the inhibition was 22.2% (inactive). With `O=C(C[C@H]1C/C=C\C[C@@H](NC(=O)OCC2c3ccccc3-c3ccccc32)C(=O)O[C@@H](c2ccccc2)CNC1=O)N[C@H](CO)Cc1ccccc1` the inhibition was 67.1% (active). In the case of `COc1ccc(NC(=O)C2Cc3c(-c4cccc(NC(C)=O)c4)ccnc3O2)cc1OC` (stereo not given), the inhibition is reported as 24% (inactive). For `CC(=O)N(CN1C(=O)C2CC=CCC2C1=O)c1cccc(Cl)c1` (stereo not given), the inhibition was 12% (inactive). In the case of `CCOC(=O)c1ccc(NC(=O)Cc2cccs2)cc1`, the inhibition is reported as -222% (inactive). For `COc1cc(C(C(=O)NC2CCCC2)N(Cc2ccccc2)C(=O)c2snc(C(N)=O)c2N)ccc1O` (stereo not given), the inhibition was -1.6% (inactive). With `CC(=O)N1C[C@@H](CO)[C@@H](N(C)C(=O)c2ccco2)C[C@H]1c1ccccc1` the inhibition was -9.39% (inactive). In the case of `O=C(Nc1cccnc1)c1ccc(Cl)cc1[N+](=O)[O-]`, the inhibition is reported as -0.43% (inactive). With `O=C(NCc1ccc(F)cc1)c1cc(C2CCCCN2C(=O)c2cccs2)on1` (stereo not given) the inhibition was 12.7% (inactive). For `CCNC(=S)NNC(=O)c1ccc2ncccc2c1`, the inhibition was -28.3% (inactive). In the case of `CCCC1=Nc2cc(C(=O)NCCN3CCCC3)ccc2Sc2ccccc21`, the inhibition is reported as 16.7% (inactive). With `CC1(C(=O)NCc2ccc3c(c2)OCO3)CCN1CCc1ccccc1` (stereo not given) the inhibition was -5.32% (inactive). In the case of `COc1cc(C=C(OC(C)=O)c2ccc3c(c2)OCO3)cc(OC)c1OC`, the inhibition is reported as 7.01% (inactive). With `COc1ccc(NC(=O)c2cn(-c3ccccc3)nc2SC)cc1` the inhibition was -78.1% (inactive). With `CSCCC(c1nnnn1Cc1ccccc1)N1CCN(C/C=C/c2ccccc2)CC1` (stereo not given) the inhibition was 11.4% (inactive). For `Nc1nc(NC(=O)/C=C/c2ccccc2)nn1-c1ccccc1`, the inhibition was -6.78% (inactive). For `COc1cccc(-c2cnc3c(NC(C)=O)cc(-c4cc(F)ccc4OC)cn23)c1`, the inhibition was 23.8% (inactive). With `CC(CC(=O)O)C(=O)c1ccc(Cl)c([N+](=O)[O-])c1` (stereo not given) the inhibition was 1.7% (inactive). In the case of `Cc1ccc(C(=O)N2CCN(S(=O)(=O)N3CCOCC3)CC2)cc1`, the inhibition is reported as 5.77% (inactive). For `COc1ccccc1N(C)S(=O)(=O)c1ccc(Cl)c(C(=O)N2CCC(C(N)=O)CC2)c1`, the inhibition was -7.62% (inactive). In the case of `CSc1nc(-c2ccccc2)nc(C(Cl)Cl)n1`, the inhibition is reported as 98.3% (active). In the case of `CCOC(=O)/C=C/C(=O)OCC(=O)NC(c1ccccc1)c1ccccc1`, the inhibition is reported as 66.3% (active). With `CC(C)OC(=O)c1ccc(NCc2cc(O)ccc2O)cc1Cl` the inhibition was 64% (active). With `CCOc1ccc(CCN2C(=O)c3cccnc3C2=O)cc1OCC` the inhibition was -9.6% (inactive). With `CCCC(=O)N1CCC1(C)C(=O)NCc1ccc(SC)cc1` (stereo not given) the inhibition was -5.97% (inactive). With `COc1ccccc1Cc1c(-c2ccc(Cl)cc2)nc2ccc(Cl)cn12` the inhibition was -200% (inactive). For `CC(C)(C)C(=O)N(Cc1ccccc1)c1ccccn1`, the inhibition was -2.77% (inactive). In the case of `O=C(Nc1ccccc1Cl)/C(Cl)=C(\Cl)S(=O)c1ccccc1` (stereo not given), the inhibition is reported as 108% (active). With `COC(=O)Cc1cnc(NC(=O)CSc2nc(C(C)C)cc(=O)[nH]2)s1` the inhibition was 1.1% (inactive). For `Cc1ccc(-c2cn3cc(C)ccc3n2)cc1`, the inhibition was 88.8% (active). With `CCCNC(=O)C1(C)CCCN(Cc2c(C)nn(-c3ccccc3)c2C)C1` (stereo not given) the inhibition was 5.49% (inactive). In the case of `COC(=O)Cn1nc(-c2ccccc2)c2cc(Cl)ccc21`, the inhibition is reported as 13.3% (inactive). In the case of `Cc1ccc(-n2c(SCC(=O)N/N=C/C=C/c3ccccc3[N+](=O)[O-])nc3ccccc3c2=O)cc1`, the inhibition is reported as 6.9% (inactive). With `CCOc1ccc2nc(/N=C/c3nc(-c4ccccc4)oc3O)sc2c1` the inhibition was -127% (inactive). For `O=C(NC1CCCC1)C(c1c(F)cccc1Cl)N(C(=O)c1csnn1)C1CC1` (stereo not given), the inhibition was 16.7% (inactive). With `C/C(=N/Nc1nc(-c2ccccc2)c(CC(=O)O)s1)c1ccccc1` the inhibition was -245% (inactive). For `Cc1cc(=O)oc2cc(OCC(=O)Nc3nnc(C4CC4)s3)ccc12`, the inhibition was 2.23% (inactive). For `CCN(CC)CCCNC(=O)Cn1cnc2sc(C)c(S(=O)(=O)N3CCN(c4ncccn4)CC3)c2c1=O`, the inhibition was -7.38% (inactive). With `CCCNC(=S)N1CCC(NC(=O)C23CC4CC(CC(C4)C2)C3)CC1` the inhibition was 8.28% (inactive). In the case of `CC1CN(S(=O)(=O)c2ccc(C(=O)Nc3sccc3C(N)=O)cc2)CC(C)O1` (stereo not given), the inhibition is reported as 32.5% (inactive). For `O=C1NC(c2ccccc2)=NC1(Nc1ccccn1)C(F)(F)F` (stereo not given), the inhibition was -4.5% (inactive).
